High-throughput results deposited in PubChem BioAssay by The Scripps Research Institute Molecular Screening Center.
PAFAH1B2 inh: PAFAH1B2 (human) inhibition; 1.2% of 340,000 active; recombinant PAFAH1B2, FP-rhodamine activity probe, fluorescence polarization; P68402; inhibition, % at 3.39 µM;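 active means inhibition above the mean of all tested compounds plus 3 SD, cut at about 24% in these data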;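 further: 0% = enzyme with DMSO and 100% = wells lacking PAFAH1B2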
Target sequence (P68402 whole entry, looked up): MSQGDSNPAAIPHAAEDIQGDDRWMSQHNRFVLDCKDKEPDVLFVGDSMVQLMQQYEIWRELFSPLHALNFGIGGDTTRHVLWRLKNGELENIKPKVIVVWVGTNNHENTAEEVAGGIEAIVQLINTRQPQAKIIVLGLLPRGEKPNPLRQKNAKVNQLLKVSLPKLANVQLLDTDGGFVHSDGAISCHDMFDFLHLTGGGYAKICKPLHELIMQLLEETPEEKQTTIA
pPAFAH inh: inhibitors of human plasma PAF acetylhydrolase (pPAFAH); Q13093; recombinant pPAFAH, FP-rhodamine probe fluorescence polarization; inhibition, % at 3.39 µM; 1.5% of 330,000 active; AID 463082;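 active means inhibition above the mean inhibition across the screen plus 3 SD, cut at about 25% in these data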;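 further: inhibitors block binding of the rhodamine activity-based probe so polarization drops; 0% = enzyme with DMSO and 100% = wells lacking pPAFAH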
ZTA counter: ZTA (EBV) inhibition in EBNA-1 counter-screen. P03206. ZTA-DNA binding, fluorescence polarization. inhibition, % at 11 µM. 0.15% of 320,000 active. AID 2234; in the data active means inhibition above about 33%
Target sequence (P03206 whole entry, looked up): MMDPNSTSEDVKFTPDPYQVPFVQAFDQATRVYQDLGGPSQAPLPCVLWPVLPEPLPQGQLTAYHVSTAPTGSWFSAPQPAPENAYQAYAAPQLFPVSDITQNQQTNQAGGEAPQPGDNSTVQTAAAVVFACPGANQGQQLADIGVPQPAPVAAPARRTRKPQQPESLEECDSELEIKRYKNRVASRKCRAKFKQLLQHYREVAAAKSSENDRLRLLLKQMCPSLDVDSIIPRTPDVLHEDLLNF
PAFAH1B3 inh: PAFAH1B3 (human) inhibition; 0.28% of 340,000 active; inhibition, % at 3.39 µM; recombinant PAFAH1B3, FP-rhodamine probe, fluorescence polarization;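 active means inhibition above the screen-wide average of all tested compounds plus 3 SD, cut at about 25% in these data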;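 further: 0% = enzyme with DMSO only and 100% = wells lacking PAFAH1B3 protein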
EBNA-1 inh: blocks EBNA-1 binding to DNA. EBNA-1 DNA binding, fluorescence polarization. inhibition, % at 14.8 µM. 0.34% of 300,000 active; in the data active means inhibition above about 28%
PAFAH2 inh: inhibitors of human PAFAH2; recombinant PAFAH2, FP-rhodamine activity probe, fluorescence polarization; AID 492956; 0.99% of 340,000 active; Q99487; inhibition, % at 3.39 µM;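 active means inhibition above the mean over all tested compounds plus 3 SD, cut at about 30% in these data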;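 further: inhibitors block probe labeling of enzyme so polarization drops; 0% = enzyme with DMSO and 100% = wells lacking PAFAH2 protein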
PAFAH2 FP conf: confirmation of human PAFAH2 inhibitors | AID 493030 | inhibition, % at 3.39 µM | 65% of 2,300 active | shares compounds with PAFAH2 inh | recombinant PAFAH2, FP-rhodamine activity probe, fluorescence polarization;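 active means mean inhibition over three repeats above a set limit taken from the earlier primary screen, cut at about 30% in these data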;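 further: inhibitor blocks binding of rhodamine activity probe so polarization falls; 0% = enzyme with DMSO and 100% = wells lacking PAFAH2 protein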
An asterisk follows results filed as active. In the library only some 2.9% were active in any assay of this set; here they are far more common.

`O=C(NC(=S)Nc1cc(S(=O)(=O)N2CCOCC2)ccc1O)c1ccco1` gave PAFAH1B2 inh 4, pPAFAH inh 7, ZTA counter -3, PAFAH1B3 inh 12, EBNA-1 inh 13, PAFAH2 inh 44* and PAFAH2 FP conf 32*.
Screening CN(C)CCCN1c2ccccc2Sc2ccc(Cl)cc21 returned PAFAH1B2 inh 2, pPAFAH inh 2, ZTA counter 0, PAFAH1B3 inh 4, EBNA-1 inh -2 and PAFAH2 inh -1.
`CC(=O)Nc1ccc(OC(=O)c2ccc(Br)c([N+](=O)[O-])c2)cc1` gave PAFAH1B2 inh 0, pPAFAH inh 5, ZTA counter -1, PAFAH1B3 inh -2, EBNA-1 inh 0 and PAFAH2 inh 6.
For CN(Cc1ccc(Cl)s1)C(=O)CCl the results were PAFAH1B2 inh 1, pPAFAH inh 0, ZTA counter 6, PAFAH1B3 inh 6, EBNA-1 inh 2 and PAFAH2 inh -2.
For O=C(COC(=O)c1cccc(S(=O)(=O)N2CCCC2)c1)Nc1ccccc1 the results were PAFAH1B2 inh 5, pPAFAH inh 8, ZTA counter -1, PAFAH1B3 inh 8, EBNA-1 inh 3, PAFAH2 inh 72* and PAFAH2 FP conf 76*.
`Cc1ccc(O)c(NC(=O)Cc2ccc3ccccc3c2)c1` gave PAFAH1B2 inh 1, pPAFAH inh 3, ZTA counter -10, PAFAH1B3 inh 7, EBNA-1 inh 3, PAFAH2 inh 74* and PAFAH2 FP conf 68*.
`CCc1cc2c(=O)oc(-c3ccc(Br)cc3)nc2s1` gave PAFAH1B2 inh -2, PAFAH1B3 inh 0, PAFAH2 inh 78* and PAFAH2 FP conf 67*.
For COc1cccc(/C=C/C(=O)OCC(=O)NCCc2ccccc2)c1 the results were PAFAH1B2 inh -2, pPAFAH inh 5, ZTA counter -25, PAFAH1B3 inh 4, EBNA-1 inh -3, PAFAH2 inh 32* and PAFAH2 FP conf 23.
For COc1cccc(-n2nnc3c(=O)n(Cc4ccc(C)cc4)cnc32)c1 the results were PAFAH1B2 inh 4, pPAFAH inh 0, ZTA counter 1, PAFAH1B3 inh 1, EBNA-1 inh 2 and PAFAH2 inh 7.
Screening Cc1cccc(NC(=S)N/N=C/c2cccc(O)c2)c1C returned PAFAH1B2 inh 0, pPAFAH inh 2, ZTA counter -5, PAFAH1B3 inh 6, EBNA-1 inh -7 and PAFAH2 inh 0.
CC1CC1C(=O)OCC(=O)NCc1ccc(Cl)cc1Cl (centres undefined) was read as PAFAH1B2 inh 5, pPAFAH inh 6, ZTA counter 4, PAFAH1B3 inh 4, EBNA-1 inh 16, PAFAH2 inh 62* and PAFAH2 FP conf 53*.
Screening CCCCNC(=O)Cc1coc2ccc3ccccc3c12 returned PAFAH1B2 inh 1, pPAFAH inh 3, ZTA counter 14, PAFAH1B3 inh 4, EBNA-1 inh 9 and PAFAH2 inh -9.
For O=C(O)C1CCC(N2C(=O)c3cccc([N+](=O)[O-])c3C2=O)CC1 (centres undefined) the results were PAFAH1B2 inh -1, pPAFAH inh 3, ZTA counter -15, PAFAH1B3 inh 2, EBNA-1 inh -11 and PAFAH2 inh -5.
For Cc1ccc2nc(-c3ccc(Br)o3)oc(=O)c2c1 the results were PAFAH1B2 inh -4, pPAFAH inh 3, ZTA counter -7, PAFAH1B3 inh 7, EBNA-1 inh 5, PAFAH2 inh 66* and PAFAH2 FP conf 66*.
Screening COc1ccc(CNC(=O)COC(=O)CC2CC3CCC2C3)cc1OC (centres undefined) returned PAFAH1B2 inh 4, pPAFAH inh 12, ZTA counter 2, PAFAH1B3 inh 14, EBNA-1 inh 8 and PAFAH2 inh -2.
`O=C(NC1CCCCC1)C(c1ccc2ncccc2c1)N(Cc1ccc2c(c1)OCO2)C(=O)c1cccs1` (centres undefined) gave PAFAH1B2 inh 3, pPAFAH inh 6, ZTA counter 5, PAFAH1B3 inh -4, EBNA-1 inh 0 and PAFAH2 inh 12.
For COc1ccccc1NC(=O)NC(=O)c1ccccc1 the results were PAFAH1B2 inh 0, pPAFAH inh 2, ZTA counter -10, PAFAH1B3 inh 3, EBNA-1 inh -7 and PAFAH2 inh 2.
`Cc1c(Cl)cnc(NC(=O)COC(=O)c2cccs2)c1Cl` gave PAFAH1B2 inh -2, pPAFAH inh -1, ZTA counter 2, PAFAH1B3 inh 6, PAFAH2 inh 58* and PAFAH2 FP conf 41*.
For O=C(NC(=S)Nc1ccc(Cl)cn1)c1cc([N+](=O)[O-])ccc1N1CCOCC1 the results were PAFAH1B2 inh 5, pPAFAH inh 3, ZTA counter 3, PAFAH1B3 inh 11, EBNA-1 inh -13 and PAFAH2 inh -4.
`O=C(COC(=O)/C=C/c1ccc(Cl)cc1)NC1CCCC1` gave PAFAH1B2 inh 6, pPAFAH inh 2, ZTA counter -21, PAFAH1B3 inh 6, PAFAH2 inh 64* and PAFAH2 FP conf 67*.
For O=C(COc1coc(CN2CCCc3ccccc32)cc1=O)Nc1ccccc1 the results were PAFAH1B2 inh 1, pPAFAH inh 3, ZTA counter 0, PAFAH1B3 inh 2, EBNA-1 inh -11 and PAFAH2 inh 3.
For CCCCNC(=O)/C=C1\Sc2ccccc2NC1=O the results were PAFAH1B2 inh 7, pPAFAH inh 3, ZTA counter -8, PAFAH1B3 inh 0, EBNA-1 inh 1 and PAFAH2 inh 4.
Screening Cc1ccc(NC(=O)COC(=O)C2CC2)c(Br)c1 returned PAFAH1B2 inh 4, pPAFAH inh 20, ZTA counter -8, PAFAH1B3 inh 10, EBNA-1 inh -3, PAFAH2 inh 55* and PAFAH2 FP conf 39*.
Screening O=C(N/N=C/c1cccc(Cl)c1)C(c1ccncc1)N1CCOCC1 (centres undefined) returned PAFAH1B2 inh 3, pPAFAH inh 7, ZTA counter -9, PAFAH1B3 inh 2, EBNA-1 inh 0, PAFAH2 inh 50* and PAFAH2 FP conf 41*.
Screening Clc1cccc(N2CCN(CCCN3CCN(c4ccccc4)CC3)CC2)c1 returned PAFAH1B2 inh 3, PAFAH1B3 inh 10 and PAFAH2 inh 0.
COc1cc(C(=O)OCC(=O)N2CCCCCC2)c([N+](=O)[O-])cc1OC was read as PAFAH1B2 inh 6, pPAFAH inh 3, PAFAH1B3 inh 12, PAFAH2 inh 35* and PAFAH2 FP conf 24.
Screening COc1ccc(N2CCN(CCCNC(=O)C(=O)c3c[nH]c4ccccc34)CC2)cc1 returned PAFAH1B2 inh 0, pPAFAH inh -1, ZTA counter -1, PAFAH1B3 inh -2, EBNA-1 inh -2 and PAFAH2 inh 2.
